Source: PubChem
FBW7 activator: human FBW7 E3 ligase activation, primary screen; Q969H0; AlphaScreen FBW7–phospho-cyclin E peptide binding, activator screen; normalized activity (activation), % at 26.1 µM; 650,000 compounds, 0.13% hits; AID 1259310; in the data active means normalized activity above about 1.9%;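 further: purified mutant Fbw7 with reduced substrate affinity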
MITF primary: human MITF inhibition, primary screen | O75030 | AlphaScreen MITF homodimerization, bead proximity signal | inhibition, % at 2.6 µM | 650,000 compounds, 0.91% hits | AID 1259374; in the data active means inhibition above about 50%
Target sequence (O75030 whole entry, looked up): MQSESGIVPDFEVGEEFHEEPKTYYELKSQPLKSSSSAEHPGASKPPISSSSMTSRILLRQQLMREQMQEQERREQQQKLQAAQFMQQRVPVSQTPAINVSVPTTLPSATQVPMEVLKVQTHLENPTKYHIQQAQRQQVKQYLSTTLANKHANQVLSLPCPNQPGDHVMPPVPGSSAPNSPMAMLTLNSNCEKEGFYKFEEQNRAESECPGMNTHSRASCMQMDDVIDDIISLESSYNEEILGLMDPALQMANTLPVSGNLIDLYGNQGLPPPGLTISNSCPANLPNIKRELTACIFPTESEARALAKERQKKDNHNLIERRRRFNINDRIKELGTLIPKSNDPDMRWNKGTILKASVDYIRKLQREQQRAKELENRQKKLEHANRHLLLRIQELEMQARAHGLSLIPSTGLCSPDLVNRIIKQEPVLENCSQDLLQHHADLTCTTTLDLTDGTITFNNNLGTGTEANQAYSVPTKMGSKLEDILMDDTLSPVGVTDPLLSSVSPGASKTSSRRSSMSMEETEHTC
GPR151 activ: activators of human GPR151; Q8TDV0; PathHunter beta-arrestin GPR151 cells, luminescence; activation, % at 11.2 µM; 650,000 compounds, 1% hits; AID 1508602; in the data active means activation above about 4.9%
TEAD-YAP block: TEAD-YAP interaction inhibition; HEK-TIYL cells, TEAD-Gal4/YAP UAS-luciferase luminescence; inhibition, % at 9.12 µM; 640,000 compounds, 1.4% hits; in the data active means inhibition above about 32%
GPR151 confirm: confirmation of human GPR151 activators; 6,700 tested, under 10 active; activation, % at 11.2 µM; AID 1508609; GPR151 PathHunter beta-arrestin cells, luminescence, 90 min; % of EA-reagent control over plate median; shares compounds with GPR151 activ;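 active means mean percent activation across replicates above the confirmation screen cutoff of 4.91%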
GPR119 ag: counter-screen for GPR151 activators: effect on human GPR119; shares compounds with GPR151 activ; GPR119 PathHunter beta-arrestin cells, luminescence, 90 min; 0 = compound-well median, 100 = enzyme-acceptor control; activation, % at 11.2 µM; 6,700 compounds, 0.3% hits;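 active means mean percent activation in the counterscreen above 29.09%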;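 further: counterscreen on off-target GPR119 to flag nonselective hits from the GPR151 activator screen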
Numbers stand for hits; . = inactive; / = no result given; ! = not active in a repeat. Compounds with a hit are over-represented: about 3.4% of the library has one in this group of screens.

SMILES	FBW7 activator	MITF primary	GPR151 activ	TEAD-YAP block	GPR151 confirm	GPR119 ag
N#CC(C#N)=CN1CCc2ccccc2C1	.	.	.	.	/	/
C=C(C)CNc1nc2nonc2nc1NC1CC1	.	.	.	.	/	/
CC(=O)C(C(=O)c1ccccc1)C1c2ccccc2Oc2ccccc21 (centres undefined)	.	.	.	.	/	/
CC(Sc1nncs1)C(=O)NC(C)c1ccccc1 (centres undefined)	.	.	5.2	.	.	.
Cc1ccc(OCC(=O)N/N=C/c2cc3c(cc2[N+](=O)[O-])OCO3)cc1C	.	.	.	.	/	/
Cc1ccc2c(c1)C1CN(C)CCC1N2C(=O)CSc1nc2ccccc2n1-c1ccccc1 (centres undefined)	.	.	.	.	/	/
CS(=O)(=O)N(CC(=O)NC1CC2CCC1C2)c1ccc(F)c(Cl)c1 (centres undefined)	.	.	7.8	.	.	.
CCc1c(C)nc(SCCc2ccccc2)[nH]c1=O	.	.	5.4	.	.	.
COc1cccc(NC(=S)NC(=O)c2cc(OC)cc(OC)c2)c1	.	.	.	.	/	/
CC1CCCN(C(=O)NC2(C(F)(F)F)Oc3ccccc3O2)C1 (centres undefined)	.	.	5.7	.	.	.
OC(CNC1CCCC1)COc1ccc2c(c1)CCC2 (centres undefined)	.	.	12	.	.	.
Cc1cnn(C)c1C(=O)Nc1c2c(nn1-c1nc3ccccc3s1)CCC2	.	.	19.8	.	.	.
O=C(NCc1ccccc1)c1cc(N2C(=O)C3C4CCC(C4)C3C2=O)ccc1Cl (centres undefined)	.	.	.	.	/	/
COC(=O)C1=CN(C)C=C(C(=O)OC)C1c1cccc(Br)c1	.	.	.	.	/	/
CNCCOc1cccc(OC(C)C)c1	.	.	4.9	.	.	.
Cc1c(C(=O)N2CCN(c3ccccc3Cl)CC2)nnn1-c1nc2c(s1)CCCC2	.	.	9.4	.	.	.
CCn1c(O)c(C=NC2CCCC2)c(=O)[nH]c1=S	.	.	5.2	.	.	.
O=C1C(=O)N(CCN2CCOCC2)C(c2ccco2)/C1=C(/O)c1ccc(F)cc1 (centres undefined)	.	.	6.7	.	.	.
CCOC(=O)C1=C(C)N=c2s/c(=C\c3ccccc3)c(=O)n2C1c1ccccc1 (centres undefined)	.	.	.	.	/	/
COc1ccc(C2CC(c3cccs3)=NN2C(=O)CSc2nnc(CNC(=O)c3ccccc3F)n2-c2cccc(C)c2C)cc1 (centres undefined)	.	.	.	.	/	/
FC(F)(F)c1cccc(CNc2ncnc3nc(Nc4ccc(N5CCOCC5)cc4)[nH]c23)c1	.	.	7.1	.	.	.
Cc1sc2ncnc(NCC(C)O)c2c1C (centres undefined)	.	.	4.9	.	.	.
O=C(NCc1ccccc1Cl)c1nnc(-c2ccncc2)o1	.	.	.	.	/	/
COc1ccc(C)cc1NC(=O)C1CCC(CNc2c(N3CCCC3)c(=O)c2=O)CC1 (centres undefined)	.	.	.	.	/	/
O=C(CCS(=O)(=O)c1cc2c(cc1Cl)NC(=O)CO2)Nc1ccc(F)cc1F	.	.	5.5	.	.	.
SMILES	FBW7 activator	MITF primary	GPR151 activ	TEAD-YAP block	GPR151 confirm	GPR119 ag
O=C(NCc1ccco1)c1nc2c(nnn2Cc2ccc(F)cc2)c(=O)[nH]1	.	.	5.3	.	.	.
Cc1ccc(-c2noc(-c3ccco3)n2)cc1	.	.	.	.	/	/
COc1ccc(N2CCN(S(=O)(=O)c3ccc(C)cc3)CC2)c([N+](=O)[O-])c1	.	.	.	.	/	/
COc1ccc(-c2cnnc(NCc3cnc(C)cn3)n2)cc1	.	.	.	.	/	/
COc1cc(C(=O)N2CCCC2C(=O)O)cc(OC)c1OC (centres undefined)	.	.	5.0	.	.	.
Cc1c(Cl)cccc1NC(=O)CC(C)S(=O)(=O)c1ccc2c(c1)SCC(=O)N2 (centres undefined)	.	.	.	.	/	/
O=C1COc2cc(-c3c(N4CCN(c5ccccc5)CC4)c(=O)c3=O)ccc2N1	.	.	.	.	/	/
COc1ccc2c(=O)c(-c3ccc4c(c3)OCCCO4)coc2c1	.	.	.	.	/	/
CC[C@@H]1NC(=O)[C@@H]2C[C@H](NC(=O)c3cccc(F)c3F)CN2C1=O	.	.	9.7	.	.	.
CN(C)CCCN1C(=O)C(=O)/C(=C(\O)c2ccccc2)C1c1ccncc1 (centres undefined)	.	.	.	.	/	/
CCOc1ccc(NC(=O)Cn2c(=O)c3c(OCC)c(C)cnc3n(C)c2=O)cc1	.	.	.	.	/	/
O=C(CCc1ccccc1)N/N=C/c1ccccc1O	.	.	5.9	.	.	.
CCOC(=O)c1[nH]c(C)c(C(=O)OCc2nc3ccc(Cl)cc3n2CCO)c1C	.	.	6.3	56	.	.
CCOC(=O)c1c(-c2ccccc2)oc2ccc(OCc3ccc(C(=O)OC)cc3)cc12	.	.	11.9	.	.	.
Cc1cc(Nc2ccccc2)n(-c2ccc([N+](=O)[O-])cc2)n1	.	.	.	.	/	/
COc1ccc(/C=N\Nc2nnc3c(n2)[nH]c2c(C)cccc23)cc1OC	.	.	9.7	.	.	.
CC1(C)CC(=O)C2=C(C1)OC1=C(C(=O)CC(C)(C)C1)C2C=C(Cl)Cl	.	.	6.6	.	.	.
CCOC(=O)C1=C(C)NC(=O)NC1c1ccc([N+](=O)[O-])cc1 (centres undefined)	.	.	.	.	/	/
Oc1oc(-c2ccccc2Br)nc1C=Nc1ccc(I)cc1	.	.	9.3	.	.	.
c1ccc(-n2cnc3c(NCc4cccnc4)nc(-c4ccc(N5CCOCC5)nc4)nc32)cc1	.	.	5.7	46	.	.
COc1ccc(OCC(=O)Nc2ccccc2CO)cc1	.	.	9.2	.	.	.
CO/C(=N\S(=O)(=O)c1ccc(Cl)cc1)c1ccccc1	.	.	5.9	.	.	.
O=C(NC(=S)Nc1ccc(O)cc1)c1ccccc1	.	.	.	.	/	/
O=c1nc(-c2ccccc2)c2ccccc2[nH]1	.	.	.	.	/	/
CCCCCC1CCc2nc(/C=C/c3ccccc3)ccc2C1 (centres undefined)	.	.	6.0	.	.	.
SMILES	FBW7 activator	MITF primary	GPR151 activ	TEAD-YAP block	GPR151 confirm	GPR119 ag
CCC(C)NC(=O)CSc1nc2ccccc2c(=O)n1Cc1ccc2c(c1)OCO2 (centres undefined)	.	.	.	.	/	/
COC(=O)[C@@H](NC(=O)Cn1nnnc1CN(C)C(C)C)c1ccccc1	.	.	.	.	/	/
Cc1cccn2c(CN3CCCCC3CCn3cccn3)c(C(=O)N3CCOCC3)nc12 (centres undefined)	.	.	7.8	.	.	.
ONC(=Nc1ccccc1Cl)c1ccccc1	.	.	.	.	/	/
CCNS(=O)(=O)c1ccc(NC(=O)Nc2cccc([N+](=O)[O-])c2)cc1	.	.	13.2	.	.	.
C=CCOc1ccc(I)cc1CNC(C)(C)CO	.	.	.	.	/	/
COc1ccc(N2C(=O)NC(=O)/C(=C/c3cccn3-c3cccc([N+](=O)[O-])c3)C2=O)cc1	.	.	4.9	.	.	.
COc1ccccc1NS(=O)(=O)c1ccc(C(C)C)cc1	.	.	.	.	/	/
